From PubChem
ST2 IL33 inh: inhibitors of human ST2 (IL1RL1) binding to IL-33 | inhibition, % for hits at 17 µM | AID 1259354 | 2.3% of 78,000 active | AlphaLISA ST2-Fc/biotin-IL-33 interaction, 1 h | Q01638; in the data active = inhibition above about 30%
Target sequence (Q01638 whole entry, looked up): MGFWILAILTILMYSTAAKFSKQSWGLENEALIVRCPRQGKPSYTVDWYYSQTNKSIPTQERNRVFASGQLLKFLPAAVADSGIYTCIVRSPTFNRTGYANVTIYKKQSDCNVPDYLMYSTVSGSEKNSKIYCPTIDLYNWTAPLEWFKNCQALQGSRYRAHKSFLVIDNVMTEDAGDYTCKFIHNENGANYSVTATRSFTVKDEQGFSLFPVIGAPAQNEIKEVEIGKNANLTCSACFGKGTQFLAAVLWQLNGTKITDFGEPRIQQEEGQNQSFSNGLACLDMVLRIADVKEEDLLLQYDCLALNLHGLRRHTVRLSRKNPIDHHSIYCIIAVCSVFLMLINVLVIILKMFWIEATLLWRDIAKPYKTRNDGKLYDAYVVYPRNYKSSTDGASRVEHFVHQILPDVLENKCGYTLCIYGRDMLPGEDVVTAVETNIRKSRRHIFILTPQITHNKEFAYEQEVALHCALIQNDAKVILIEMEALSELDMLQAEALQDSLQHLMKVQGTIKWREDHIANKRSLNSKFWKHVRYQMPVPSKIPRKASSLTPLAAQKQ
Hits are given with their value; . = inactive. The sample as a whole holds a higher share of hits than the screen did.

SMILES | ST2 IL33 inh
COc1ccc(NC(=O)CC2CCCCC2)c([N+](=O)[O-])c1 | 40%
CC1=NN(c2ccccc2)C(=O)/C1=C/c1ccccc1OCc1ccc(C(=O)O)cc1 | .
CCc1ccc(NS(=O)(=O)c2ccc(OC)cc2)cc1 | .
Cc1ccccc1C(=O)N1CCN(c2ccc([N+](=O)[O-])c(N3CCOCC3)c2)CC1 | .
CCCOc1ccc(/C=c2\sc3nc(=O)c(C)nn3c2=O)cc1 | .
O=C(CN1CCCCCC1)N1CCCc2c1c(=O)oc1ccc(OCc3ccccc3)cc21 | 30%
O=C(NCc1ccc(F)cc1)c1ccc2c(c1)N(Cc1ccc(F)cc1)C(=O)CS2=O (configuration not stated) | .
CC(=O)c1cccc(NC(=O)O[C@@H]2CO[C@H]3[C@@H]2OC[C@@H]3NC(=S)Nc2cc(C)cc(C)c2)c1 | .
Cc1csc(=Nc2ccccc2)n1-c1ccccc1 | 32%
OC(Cc1ccccc1)c1ccccc1 (configuration not stated) | .
COC(=O)c1cc2n(n1)CCCN(CC(C)c1ccccc1)C2 (configuration not stated) | .
Cc1ccc(CN(C)CC(=O)N2CCN(C)C3(CCN(C)CC3)C2)cc1 | .
COc1cc(OC)cc(N2C(=O)[C@@H]3C[C@@H](NC(=O)c4cccn4C)CCN3C2=O)c1 | .
Cc1ccc(S(=O)(=O)N(C)CC(=O)N2CCN(c3ccccc3F)CC2)cc1 | .
Cc1ccc(NS(=O)(=O)c2ccc3c(c2)CCN3C(=O)C2CC2)cc1C | .
Cn1cc(SCC(=O)NCc2ccco2)c2ccccc21 | .
Cc1ccc(N2NC(=O)/C(=C/c3ccc(Cl)cc3Cl)C2=O)cc1Cl | .
CCOc1ccc(/C=C2\SC(N3CC(C)OC(C)C3)=NC2=O)cc1OC (configuration not stated) | .
COc1ccc(N2CCN(c3ccc([N+](=O)[O-])c4cccnc34)CC2)c([N+](=O)[O-])c1 | 55%
OC[C@H]1O[C@@H](O[C@H](CCCCc2ccc(O)c(O)c2)CCc2ccc(O)c(O)c2)[C@H](O)[C@@H](O)[C@@H]1O | .
O=C(NCC1CCCC(CNC(=O)c2ccccc2F)C1)c1ccccc1F (configuration not stated) | .
Cc1c(C(C)NCc2ccc(F)c(F)c2)cnn1-c1ccccc1 (configuration not stated) | .
Cc1nc([N+](=O)[O-])cn1CC(=O)c1ccccc1 | .
Cc1nn(-c2ccccc2)c(Cl)c1C(=O)Nc1cccc(Cl)c1 | .
COCCn1c(-c2ccccn2)nc2cc(NC(C)=O)cc(C(=O)NC[C@H]3CC4C=CC3C43CC3)c21 (some centres not stated) | .
SMILES | ST2 IL33 inh
Cc1ccc(CCNC(=O)CN2C(=O)/C(=C/c3ccccc3F)Sc3ccccc32)cc1 | .
CCOc1ccc(-c2nc3s/c(=C\c4ccc(F)cc4)c(=O)n3n2)cc1 | .
COc1ccc(S(=O)(=O)N2CCCC2)cc1 | .
CC1=C(C(N)=O)C(c2ccc(F)cc2)n2ncnc2N1 (configuration not stated) | .
N#CC1=C(N)Oc2n[nH]c(-c3ccccc3)c2C1c1ccc([N+](=O)[O-])cc1Cl (configuration not stated) | .
O=C(CN1N=C(c2ccccc2)CCC1=O)NC1CCCCC1 | .
O=C(O)c1ccc(O)c(C=Nc2cc(Cl)ccc2Cl)c1 | .
COc1cc(/C=c2\sc3n(c2=O)CN(c2ccc(C)cc2)CN=3)c([N+](=O)[O-])cc1OC | 38%
O=C(Cn1c(=O)c2sccc2n(Cc2ccc(Cl)cc2)c1=O)NCc1ccco1 | .
CC(C)NC(=O)[C@@H](C)C1CC[C@@]2(C)CC[C@H](NC(=O)c3ccc(C#N)cc3)[C@@H](C)[C@@H]2[C@H]1O (some centres not stated) | .
N[C@H](CCC(=O)NCS(=O)(=O)O)C(=O)O | 85%
COCc1cc(C)nc(SCc2ccccc2Cl)c1C#N | .
O=C(c1ccc([N+](=O)[O-])cc1)N1CCSC1c1cccc(Cl)c1 (configuration not stated) | .
COc1ccc(C2=C/C(=C/c3ccc4c(c3)OCO4)C(=O)O2)c(OC)c1 | .
CN1C[C@@H](NC(=O)c2ccco2)C[C@H]1c1nc(-c2cccnc2)no1 | 49%
CCOc1ccc(NC(=O)C(C)Sc2nc3ccccc3[nH]2)cc1 (configuration not stated) | .
C=COCCNC(=O)Nc1cccc(Cl)c1 | .
CC(C)c1cc(C(=O)NC(Cn2ccnc2)C(C)C)nc2ncnn12 (configuration not stated) | 30%
CC1CCc2c(sc(NC(=O)c3cc(=O)c4ccccc4o3)c2C#N)C1 (configuration not stated) | .
O=C(NCc1cccs1)c1ccc2c(Cl)c3c(nc2c1)CCCC3 | .
CCCc1ccc(S(=O)(=O)N2CCN(c3cc(-c4cccc(OC)c4)ncn3)CC2)cc1 | .
COc1cccc2cc(C(=O)Nc3ccccc3)c(=Nc3cccc(C#N)c3)oc12 | .
CC(NC(=O)CN1C(=O)/C(=C\c2cccc(Cl)c2)Sc2ccccc21)c1ccccc1 (configuration not stated) | .
O=C1N/C(=C\c2ccc(Cl)cc2)C(=O)N1Cc1ccc(Cl)cc1 | .
O=c1oc(-c2ccccc2)nc2ccc(Cl)cc12 | .
SMILES | ST2 IL33 inh
COc1ccc(NC(=O)/C(=C/c2ccc3c(c2)OCO3)NC(=O)c2ccccc2OC)cc1 | .
COc1ccc(N2CCCS2(=O)=O)cc1NC(=O)c1ccc(OC)c(OC)c1 | .
CCOc1ccc(OCC)c(NS(=O)(=O)c2ccc3c(c2)CCC(=O)N3)c1 | .
O=S(=O)(c1ccsc1)N1CCOC(Cc2ccccc2Cl)C1 (configuration not stated) | .
COc1ccc(N2CN=c3s/c(=C\c4cccc([N+](=O)[O-])c4)c(=O)n3C2)cc1 | 33.0%
Cc1ccc(-n2nc3c(c2NC(=O)c2cccc(F)c2)CSC3)c(C)c1 | .
CCc1nc(C)c(C(=O)N2CCOC(Cc3ccc(F)cc3)C2)o1 (configuration not stated) | .
Cc1ccc(C2=N/C(=C\c3ccc(N(C)C)cc3)C(=O)O2)cc1[N+](=O)[O-] | 30%
CC(C)(C)CC(=O)Nc1ccc([N+](=O)[O-])cc1 | .
Cc1ccc(NC(=O)c2cc3c(=O)n4ccccc4nc3n2C)cc1 | .
O=[N+]([O-])c1cccc(Cl)c1N1CCN(c2ccc([N+](=O)[O-])c3cccnc23)CC1 | .
CC1=NN(c2ccccc2)C(=O)/C1=C/c1cccc(Br)c1 | .
COc1ccc(OCC(=O)Nc2c(C(=O)Nc3cccc(OC)c3)oc3ccccc23)cc1 | .
Cc1nc(CCNC(=O)c2cnn(-c3ccccn3)c2C)sc1C | .
COc1ccc(/C=C2\N=C(c3ccc(C)cc3)OC2=O)cc1Br | .
CCOC(=O)c1cc2cccc(OCC)c2oc1=O | .
CC1(C)OC2c3ccccc3OC3(C)CCC1CC23 (configuration not stated) | .
O=C(Cn1cnc2c(oc3ccccc32)c1=O)Nc1cccc(Cl)c1 | .
Cc1ccc(C(=O)N[C@H]2CO[C@H]3[C@@H]2OC[C@@H]3n2nnnc2Oc2cccc(N(C)C)c2)cc1 | 81.0%
O=C(CCc1ccco1)NC1CCCN(CCc2ccccc2)C1 (configuration not stated) | 31%
O=C(O)C1CC=CCC1C(=O)NC1CCCC1 (configuration not stated) | .
O=C(O)CCC(=O)N1N=C(c2cccs2)CC1c1ccc(F)cc1 (configuration not stated) | .
CCCCS(=N)(=O)CCC(N)C(=O)O (configuration not stated) | .
CCCC1COCCN1C(=O)c1cc(=O)c2ccccc2o1 (configuration not stated) | 40%
COc1cccc(NC(=O)CSc2nnc(Cc3ccccc3)n2C)c1 | 40.0%
CCCOc1ccc(C(=O)Nc2ccccc2Cl)cc1 | .
CC(C)=CCCC(C)CN1CCCC1CO (configuration not stated) | .
